According to ChEMBL document CHEMBL2218924, “A broad activity screen in support of a chemogenomic map for kinase signalling research and drug discovery” (Biochem J, 2013):

How the values were obtained:
[1] = target: T1, Mitogen-activated protein kinase kinase kinase 7 (Homo sapiens) (UniProt O43318); settings: at 10 µM
T1 sequence (whole entry): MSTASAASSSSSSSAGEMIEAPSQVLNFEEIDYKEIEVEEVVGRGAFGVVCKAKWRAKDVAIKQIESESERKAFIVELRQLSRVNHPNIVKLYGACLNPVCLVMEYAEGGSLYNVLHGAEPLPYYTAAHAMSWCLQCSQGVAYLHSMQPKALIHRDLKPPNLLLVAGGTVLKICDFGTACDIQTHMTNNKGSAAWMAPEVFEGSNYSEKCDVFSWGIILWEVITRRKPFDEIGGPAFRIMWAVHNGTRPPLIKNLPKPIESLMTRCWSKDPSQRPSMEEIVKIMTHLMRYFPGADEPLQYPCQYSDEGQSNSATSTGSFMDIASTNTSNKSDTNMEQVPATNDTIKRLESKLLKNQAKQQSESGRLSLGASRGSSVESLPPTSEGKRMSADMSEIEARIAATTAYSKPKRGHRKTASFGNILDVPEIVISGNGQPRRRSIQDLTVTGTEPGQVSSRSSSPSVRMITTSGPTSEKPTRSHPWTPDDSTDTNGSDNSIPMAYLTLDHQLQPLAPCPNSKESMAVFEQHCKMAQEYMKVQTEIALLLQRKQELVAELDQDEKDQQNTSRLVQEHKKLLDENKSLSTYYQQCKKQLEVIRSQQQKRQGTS

[2] = target: T2, Serine/threonine-protein kinase TAO2 (Homo sapiens) (UniProt Q9UL54); settings: at 10 µM
T2 sequence (whole entry): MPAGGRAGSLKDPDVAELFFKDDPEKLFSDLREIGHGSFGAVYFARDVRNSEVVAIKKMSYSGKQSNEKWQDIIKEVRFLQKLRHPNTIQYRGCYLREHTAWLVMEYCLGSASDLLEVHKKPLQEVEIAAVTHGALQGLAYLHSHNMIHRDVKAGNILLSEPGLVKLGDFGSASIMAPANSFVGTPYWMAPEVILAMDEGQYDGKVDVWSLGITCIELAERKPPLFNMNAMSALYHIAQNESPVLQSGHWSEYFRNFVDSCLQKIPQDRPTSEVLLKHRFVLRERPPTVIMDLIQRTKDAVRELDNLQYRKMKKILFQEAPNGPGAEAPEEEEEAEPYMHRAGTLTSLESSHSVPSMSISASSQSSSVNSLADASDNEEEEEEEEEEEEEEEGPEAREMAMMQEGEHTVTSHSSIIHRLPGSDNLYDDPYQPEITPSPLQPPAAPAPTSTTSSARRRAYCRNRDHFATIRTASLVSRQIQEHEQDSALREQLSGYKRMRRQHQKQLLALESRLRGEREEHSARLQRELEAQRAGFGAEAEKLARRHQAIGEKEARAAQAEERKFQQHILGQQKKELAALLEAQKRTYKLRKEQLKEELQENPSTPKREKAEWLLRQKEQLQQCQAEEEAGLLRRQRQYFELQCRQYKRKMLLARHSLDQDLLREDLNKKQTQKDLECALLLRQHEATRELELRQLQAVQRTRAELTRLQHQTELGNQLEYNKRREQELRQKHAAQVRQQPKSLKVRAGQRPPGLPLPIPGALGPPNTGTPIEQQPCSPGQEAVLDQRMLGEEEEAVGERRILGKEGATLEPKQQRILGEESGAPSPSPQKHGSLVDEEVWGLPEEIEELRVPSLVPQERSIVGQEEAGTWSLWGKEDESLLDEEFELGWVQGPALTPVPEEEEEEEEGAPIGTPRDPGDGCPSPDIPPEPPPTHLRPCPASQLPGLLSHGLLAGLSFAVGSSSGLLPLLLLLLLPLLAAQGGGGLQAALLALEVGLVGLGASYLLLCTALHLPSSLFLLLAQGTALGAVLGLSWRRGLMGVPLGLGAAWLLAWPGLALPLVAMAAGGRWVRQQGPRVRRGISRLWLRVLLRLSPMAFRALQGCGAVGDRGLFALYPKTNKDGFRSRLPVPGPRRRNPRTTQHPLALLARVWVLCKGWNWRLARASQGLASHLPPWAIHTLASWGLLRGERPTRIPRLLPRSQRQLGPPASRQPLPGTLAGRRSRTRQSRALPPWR

[3] = target: T3, Serine/threonine-protein kinase TBK1 (Homo sapiens) (UniProt Q9UHD2); settings: at 10 µM
T3 sequence (whole entry): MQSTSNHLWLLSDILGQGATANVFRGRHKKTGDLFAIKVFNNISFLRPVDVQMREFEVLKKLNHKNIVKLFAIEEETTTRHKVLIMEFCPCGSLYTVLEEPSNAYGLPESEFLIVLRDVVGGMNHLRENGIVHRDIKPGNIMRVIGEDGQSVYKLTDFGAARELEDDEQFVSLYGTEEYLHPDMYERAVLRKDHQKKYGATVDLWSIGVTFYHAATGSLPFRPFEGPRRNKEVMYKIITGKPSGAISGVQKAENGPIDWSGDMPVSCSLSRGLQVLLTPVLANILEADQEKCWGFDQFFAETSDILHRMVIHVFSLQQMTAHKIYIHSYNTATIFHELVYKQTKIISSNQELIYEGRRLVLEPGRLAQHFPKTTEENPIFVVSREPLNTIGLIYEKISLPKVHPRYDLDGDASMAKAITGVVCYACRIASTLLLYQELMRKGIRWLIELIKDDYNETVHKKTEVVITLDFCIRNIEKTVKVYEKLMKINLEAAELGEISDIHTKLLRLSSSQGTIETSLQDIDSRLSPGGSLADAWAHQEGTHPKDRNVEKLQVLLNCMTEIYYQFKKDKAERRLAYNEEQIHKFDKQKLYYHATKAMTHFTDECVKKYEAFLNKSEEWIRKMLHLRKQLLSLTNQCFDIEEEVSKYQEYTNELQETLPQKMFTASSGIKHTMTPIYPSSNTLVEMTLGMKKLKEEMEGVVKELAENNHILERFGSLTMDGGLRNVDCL

[4] = target: T4, Inhibitor of nuclear factor kappa-B kinase subunit alpha (Homo sapiens) (UniProt O15111); settings: at 1 µM
T4 sequence (whole entry): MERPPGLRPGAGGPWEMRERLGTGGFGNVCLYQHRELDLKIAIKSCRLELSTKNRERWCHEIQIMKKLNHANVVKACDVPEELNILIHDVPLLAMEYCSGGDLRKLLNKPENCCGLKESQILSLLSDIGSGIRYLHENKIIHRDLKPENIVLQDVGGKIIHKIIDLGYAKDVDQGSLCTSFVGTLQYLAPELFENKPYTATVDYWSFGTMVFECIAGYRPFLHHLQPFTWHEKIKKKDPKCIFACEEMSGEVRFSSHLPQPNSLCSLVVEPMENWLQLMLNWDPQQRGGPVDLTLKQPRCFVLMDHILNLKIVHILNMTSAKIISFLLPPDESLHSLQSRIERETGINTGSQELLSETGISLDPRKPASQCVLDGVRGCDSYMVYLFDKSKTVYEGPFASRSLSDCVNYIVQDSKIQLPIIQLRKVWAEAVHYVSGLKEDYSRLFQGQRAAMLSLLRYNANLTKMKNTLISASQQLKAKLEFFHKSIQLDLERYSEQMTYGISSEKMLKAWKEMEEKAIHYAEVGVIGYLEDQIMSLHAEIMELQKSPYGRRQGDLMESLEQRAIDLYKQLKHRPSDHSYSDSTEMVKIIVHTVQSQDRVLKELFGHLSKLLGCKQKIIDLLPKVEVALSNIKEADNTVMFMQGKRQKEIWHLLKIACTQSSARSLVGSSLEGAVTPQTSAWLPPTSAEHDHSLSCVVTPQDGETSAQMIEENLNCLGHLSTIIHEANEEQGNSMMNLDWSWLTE

[5] = target: T5, Inhibitor of nuclear factor kappa-B kinase subunit beta (Homo sapiens) (UniProt O14920); settings: at 1 µM
T5 sequence (whole entry): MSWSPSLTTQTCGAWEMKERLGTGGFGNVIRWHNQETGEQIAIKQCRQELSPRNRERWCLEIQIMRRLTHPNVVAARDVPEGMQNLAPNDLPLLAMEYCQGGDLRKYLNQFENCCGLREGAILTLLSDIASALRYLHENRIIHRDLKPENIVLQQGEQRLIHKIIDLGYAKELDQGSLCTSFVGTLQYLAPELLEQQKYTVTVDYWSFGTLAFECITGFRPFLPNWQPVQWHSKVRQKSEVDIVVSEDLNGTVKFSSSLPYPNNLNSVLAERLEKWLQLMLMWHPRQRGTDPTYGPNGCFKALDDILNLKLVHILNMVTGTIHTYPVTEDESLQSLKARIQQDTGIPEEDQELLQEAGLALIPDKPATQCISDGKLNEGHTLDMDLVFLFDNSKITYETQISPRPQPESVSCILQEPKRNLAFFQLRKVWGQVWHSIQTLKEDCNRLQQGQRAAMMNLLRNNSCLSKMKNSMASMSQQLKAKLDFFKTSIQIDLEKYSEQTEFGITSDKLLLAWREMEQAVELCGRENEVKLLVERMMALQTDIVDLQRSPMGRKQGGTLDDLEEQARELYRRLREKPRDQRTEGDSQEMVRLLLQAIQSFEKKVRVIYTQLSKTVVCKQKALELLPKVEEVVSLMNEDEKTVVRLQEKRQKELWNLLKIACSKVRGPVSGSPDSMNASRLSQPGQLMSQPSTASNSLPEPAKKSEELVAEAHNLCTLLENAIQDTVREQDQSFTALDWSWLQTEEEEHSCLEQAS

[6] = target: T6, Serine/threonine-protein kinase TAO1 (Homo sapiens) (UniProt Q7L7X3); settings: at 10 µM
T6 sequence (whole entry): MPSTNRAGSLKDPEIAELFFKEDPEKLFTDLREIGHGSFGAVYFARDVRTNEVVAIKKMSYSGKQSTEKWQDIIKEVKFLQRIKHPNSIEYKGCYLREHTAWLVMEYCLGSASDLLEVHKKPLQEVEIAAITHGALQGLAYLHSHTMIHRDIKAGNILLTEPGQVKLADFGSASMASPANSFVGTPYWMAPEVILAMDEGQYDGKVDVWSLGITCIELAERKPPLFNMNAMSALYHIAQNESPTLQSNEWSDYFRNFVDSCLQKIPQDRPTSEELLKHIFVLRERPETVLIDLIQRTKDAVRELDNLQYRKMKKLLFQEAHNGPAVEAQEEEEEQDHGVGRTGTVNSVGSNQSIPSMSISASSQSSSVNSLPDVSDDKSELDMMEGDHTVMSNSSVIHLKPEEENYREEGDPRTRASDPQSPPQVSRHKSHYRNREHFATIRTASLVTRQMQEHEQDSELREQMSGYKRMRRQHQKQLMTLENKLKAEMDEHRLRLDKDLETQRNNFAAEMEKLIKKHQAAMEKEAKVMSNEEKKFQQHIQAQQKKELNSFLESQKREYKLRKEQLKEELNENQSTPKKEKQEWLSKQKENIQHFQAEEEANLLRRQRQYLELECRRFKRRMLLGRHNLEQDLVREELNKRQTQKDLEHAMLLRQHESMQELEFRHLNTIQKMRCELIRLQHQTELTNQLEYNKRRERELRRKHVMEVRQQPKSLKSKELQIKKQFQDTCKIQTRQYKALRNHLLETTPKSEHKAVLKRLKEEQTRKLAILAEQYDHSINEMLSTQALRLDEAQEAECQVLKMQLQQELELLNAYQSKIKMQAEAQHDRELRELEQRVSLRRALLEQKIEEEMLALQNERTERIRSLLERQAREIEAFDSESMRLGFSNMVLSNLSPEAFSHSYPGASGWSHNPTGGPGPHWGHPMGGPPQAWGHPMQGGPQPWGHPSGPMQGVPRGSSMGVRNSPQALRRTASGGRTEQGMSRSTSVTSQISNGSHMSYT

[7] = target: T7, Serine/threonine-protein kinase TAO3 (Homo sapiens) (UniProt Q9H2K8); settings: at 10 µM
T7 sequence (whole entry): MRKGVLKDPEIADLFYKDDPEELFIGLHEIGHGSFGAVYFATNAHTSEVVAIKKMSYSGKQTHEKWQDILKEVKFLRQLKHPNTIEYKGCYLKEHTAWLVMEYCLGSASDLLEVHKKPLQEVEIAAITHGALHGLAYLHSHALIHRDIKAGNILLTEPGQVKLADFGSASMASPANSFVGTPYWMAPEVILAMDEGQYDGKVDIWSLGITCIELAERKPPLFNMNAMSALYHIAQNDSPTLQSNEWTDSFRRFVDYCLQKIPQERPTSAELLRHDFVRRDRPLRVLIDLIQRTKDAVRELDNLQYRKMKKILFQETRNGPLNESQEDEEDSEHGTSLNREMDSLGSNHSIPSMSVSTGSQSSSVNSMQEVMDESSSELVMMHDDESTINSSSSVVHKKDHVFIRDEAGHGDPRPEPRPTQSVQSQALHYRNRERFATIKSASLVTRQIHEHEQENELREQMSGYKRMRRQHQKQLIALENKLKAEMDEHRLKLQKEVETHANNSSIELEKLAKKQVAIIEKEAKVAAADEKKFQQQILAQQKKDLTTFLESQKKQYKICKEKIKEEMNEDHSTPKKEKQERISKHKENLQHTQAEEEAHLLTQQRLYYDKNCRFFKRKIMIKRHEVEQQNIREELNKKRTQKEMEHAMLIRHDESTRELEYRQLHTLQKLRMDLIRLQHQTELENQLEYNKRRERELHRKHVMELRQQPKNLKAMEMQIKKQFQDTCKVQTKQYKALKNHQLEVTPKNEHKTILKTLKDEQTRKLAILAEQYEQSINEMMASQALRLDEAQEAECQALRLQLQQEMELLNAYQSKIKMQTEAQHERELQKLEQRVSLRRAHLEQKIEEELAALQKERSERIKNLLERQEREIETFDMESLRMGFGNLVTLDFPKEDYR

[8] = target: T3, Serine/threonine-protein kinase TBK1 (Homo sapiens); settings: at 1 µM
[9] = target: Insulin-like growth factor 1 receptor (Homo sapiens) (UniProt P08069); settings: at 10 µM
Insulin-like growth factor 1 receptor (Homo sapiens), sequence (P08069 31-736 limits assumed): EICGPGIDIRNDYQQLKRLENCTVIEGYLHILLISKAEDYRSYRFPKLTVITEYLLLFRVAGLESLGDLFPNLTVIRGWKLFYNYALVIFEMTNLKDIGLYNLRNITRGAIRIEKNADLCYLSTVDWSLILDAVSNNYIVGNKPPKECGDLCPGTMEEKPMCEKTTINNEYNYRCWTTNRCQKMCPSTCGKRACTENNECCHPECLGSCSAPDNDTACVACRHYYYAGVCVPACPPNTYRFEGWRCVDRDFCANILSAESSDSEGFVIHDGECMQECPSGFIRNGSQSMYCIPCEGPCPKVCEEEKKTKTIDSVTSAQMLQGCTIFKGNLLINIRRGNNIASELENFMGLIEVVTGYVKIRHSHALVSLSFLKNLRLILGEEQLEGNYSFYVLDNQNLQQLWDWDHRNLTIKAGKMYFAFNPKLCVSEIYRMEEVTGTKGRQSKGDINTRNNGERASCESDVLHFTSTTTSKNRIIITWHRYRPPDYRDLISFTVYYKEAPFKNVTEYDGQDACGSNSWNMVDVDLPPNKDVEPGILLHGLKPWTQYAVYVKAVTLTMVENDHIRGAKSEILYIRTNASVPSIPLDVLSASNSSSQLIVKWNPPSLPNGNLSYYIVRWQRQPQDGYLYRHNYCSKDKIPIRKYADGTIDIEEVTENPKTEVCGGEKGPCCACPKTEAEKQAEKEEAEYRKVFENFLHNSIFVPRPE
Insulin-like growth factor 1 receptor (Homo sapiens), sequence (P08069 741-1367 limits assumed): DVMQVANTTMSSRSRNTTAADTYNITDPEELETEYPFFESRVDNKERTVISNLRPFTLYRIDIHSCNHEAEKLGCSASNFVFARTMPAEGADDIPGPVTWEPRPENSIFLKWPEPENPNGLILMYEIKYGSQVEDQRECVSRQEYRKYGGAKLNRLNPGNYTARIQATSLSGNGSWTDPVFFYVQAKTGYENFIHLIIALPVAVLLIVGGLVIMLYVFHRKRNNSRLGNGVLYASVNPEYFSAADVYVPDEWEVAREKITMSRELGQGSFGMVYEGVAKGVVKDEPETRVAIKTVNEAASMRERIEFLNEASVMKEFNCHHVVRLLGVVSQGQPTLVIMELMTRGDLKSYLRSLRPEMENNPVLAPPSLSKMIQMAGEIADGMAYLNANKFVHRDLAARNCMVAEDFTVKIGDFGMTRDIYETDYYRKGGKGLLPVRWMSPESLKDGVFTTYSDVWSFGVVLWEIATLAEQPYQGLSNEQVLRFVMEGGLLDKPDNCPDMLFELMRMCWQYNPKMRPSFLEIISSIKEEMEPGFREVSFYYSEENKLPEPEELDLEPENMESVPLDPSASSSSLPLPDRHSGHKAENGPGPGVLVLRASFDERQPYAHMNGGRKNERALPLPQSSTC

[10] = target: T5, Inhibitor of nuclear factor kappa-B kinase subunit beta (Homo sapiens); settings: at 10 µM
[11] = target: Insulin receptor (Homo sapiens) (UniProt P06213); settings: at 1 µM
Insulin receptor (Homo sapiens), sequence (P06213 28-758 limits assumed): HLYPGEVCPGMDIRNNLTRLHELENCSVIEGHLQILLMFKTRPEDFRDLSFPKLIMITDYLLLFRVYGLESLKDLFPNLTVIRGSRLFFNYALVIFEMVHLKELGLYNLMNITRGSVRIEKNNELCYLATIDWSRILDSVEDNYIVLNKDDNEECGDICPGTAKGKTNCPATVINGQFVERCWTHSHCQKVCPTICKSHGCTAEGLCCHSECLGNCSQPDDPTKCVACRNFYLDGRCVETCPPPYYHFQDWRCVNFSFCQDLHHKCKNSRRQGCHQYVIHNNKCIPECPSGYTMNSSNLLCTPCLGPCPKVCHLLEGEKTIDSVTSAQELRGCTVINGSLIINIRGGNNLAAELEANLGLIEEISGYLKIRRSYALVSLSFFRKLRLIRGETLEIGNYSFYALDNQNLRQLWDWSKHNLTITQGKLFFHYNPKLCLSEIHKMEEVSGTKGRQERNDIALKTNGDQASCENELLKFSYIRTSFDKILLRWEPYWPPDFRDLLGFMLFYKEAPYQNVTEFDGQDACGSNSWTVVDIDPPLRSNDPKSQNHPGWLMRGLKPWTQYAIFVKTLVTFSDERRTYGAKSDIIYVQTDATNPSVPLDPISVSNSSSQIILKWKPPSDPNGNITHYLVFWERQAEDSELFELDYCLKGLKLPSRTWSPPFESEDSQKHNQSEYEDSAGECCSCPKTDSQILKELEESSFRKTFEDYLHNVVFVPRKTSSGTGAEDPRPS
Insulin receptor (Homo sapiens), sequence (P06213 763-1382 limits assumed): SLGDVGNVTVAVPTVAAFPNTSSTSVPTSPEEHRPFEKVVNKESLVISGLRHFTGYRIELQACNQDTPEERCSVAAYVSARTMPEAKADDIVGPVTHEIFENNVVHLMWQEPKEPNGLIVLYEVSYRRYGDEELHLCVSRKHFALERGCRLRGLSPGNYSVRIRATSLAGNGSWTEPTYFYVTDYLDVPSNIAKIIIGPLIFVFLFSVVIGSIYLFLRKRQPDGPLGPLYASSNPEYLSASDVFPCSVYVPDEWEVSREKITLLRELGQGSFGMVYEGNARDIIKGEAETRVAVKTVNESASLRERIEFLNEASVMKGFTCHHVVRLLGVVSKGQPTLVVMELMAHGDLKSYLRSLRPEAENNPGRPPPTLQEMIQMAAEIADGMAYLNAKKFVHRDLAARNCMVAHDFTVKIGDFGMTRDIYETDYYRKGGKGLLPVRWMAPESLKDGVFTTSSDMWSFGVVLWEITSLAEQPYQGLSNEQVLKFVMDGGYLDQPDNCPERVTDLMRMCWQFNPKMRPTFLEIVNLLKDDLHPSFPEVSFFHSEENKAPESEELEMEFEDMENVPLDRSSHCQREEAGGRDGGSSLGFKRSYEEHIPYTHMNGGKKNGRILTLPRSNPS

| Structure (SMILES) | residual activity [1] | residual activity [2] | residual activity [3] | residual activity [4] | residual activity [5] | residual activity [6] | residual activity [7] | residual activity [8] | residual activity [9] | residual activity [10] | residual activity [11] |
| --- | --- | --- | --- | --- | --- | --- | --- | --- | --- | --- | --- |
| Nc1nccc(-c2c(-c3ccc(F)cc3)ncn2C2CCNCC2)n1 | 79% | 80% | 69% | 120% | 116% | – | – | – | – | – | – |
| N#Cc1c(NC(=O)c2cccc3ccccc23)sc2c1CCCC2 | 93% | 99% | 73% | – | – | 93% | 88% | 67% | 124% | 100% | 137% |
